This is one part of a sample in which hits are shown more often than they occur.
Dicer processing – inhibitors of human Dicer processing of pre-microRNA; z-score at 25 µM; Q9UPY3; cat-ELCCA pre-miR-21 Dicer processing, chemiluminescence; stronger effect = higher value; AID 1347074; hit rate 6% among 47,000; in the data active = z-score above about 3, passing the limit was not always enough;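 note: plate controls were vehicle for no effect and no enzyme for full effect; higher signal means more uncleaved substrate so more Dicer inhibition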
An asterisk follows results filed as active; ! = a repeat was not active.

SMILES	Dicer processing
COCCCN1C(=O)C(=O)/C(=C(\O)c2ccc(C)cc2)C12C(=O)N(C)c1ccccc12 (stereo not drawn)	-1.7
CCCCCOC(=O)C1=C(C)NC2=C(C(=O)CCC2)C1c1cc(Cl)c(O)c(OC)c1 (stereo not drawn)	-0.58
O=c1c(Cc2ccccc2)c(O)c2ccccc2n1-c1ccccc1	4*
O=[N+]([O-])c1cc(Br)cnc1Sc1nnc(SCC2CC2)s1	-0.84
Cc1ccc(C(=O)Nc2cnc3sc4cc(C)ccc4n3c2=O)cc1	-2.2
O=c1oc(-c2ccc([N+](=O)[O-])cc2)nc2c(Br)cc(Br)cc12	-0.9
CCOC(=O)c1sc(SCc2ccccc2)c(S(=O)(=O)C(C)C)c1N	-1.1
O=C1CC(c2ccccc2)CC2=C1C(c1cccs1)Nc1ccccc1N2 (stereo not drawn)	-0.49
CS(=O)(=N/C=C(\C#N)C(=O)c1ccc(Cl)cc1)c1ccc(C(F)(F)F)cn1 (stereo not drawn)	0.87
Cc1onc(-c2c(Cl)cccc2Cl)c1NC(=O)OCCOc1ccc(Cl)cc1Cl	-0.91
CCCc1nnc(NC(=O)C(CC)Sc2nnc3c4ccccc4n(C)c3n2)s1 (stereo not drawn)	3.1*
O=C(Nc1ccc(Cl)cc1)N1CCOCC1	0.1
CCOC(=O)/C=C1\CSCC(C(=O)OCC)N1 (stereo not drawn)	-2.3
O=C1CC(c2ccccc2)Oc2cc(Cl)ccc21 (stereo not drawn)	-1.6
O=S(=O)(CCS(=O)(=O)c1cccs1)c1ccc(Cl)cc1	-0.66
Cc1ccc2nc(SCc3nc(-c4ccccc4C)no3)[nH]c2c1	3*
Cc1ccc2c(c1)OC(c1ccc(N(C)C)cc1)N2 (stereo not drawn)	-0.36
Cc1ccc(C(=O)NNC(=O)CSc2ncnc3c(C)csc23)cc1	0.22
C#CCSc1nc(=O)c2cccnc2n1-c1ccc(Br)cc1	-0.62
COc1ccccc1-c1nnc(SCC#CCOC(=O)c2ccc(Cl)cc2)o1	-1.2
CC12CN3CC(C)(CN(C1)C3c1ccc([N+](=O)[O-])o1)C2 (stereo not drawn)	0.27
CCOC(=O)c1cnn(-c2ccccc2)c1NC(=O)CN1CCN(C)CC1	-1.2
O=C(Nc1ccc(F)c(Cl)c1)c1cccnc1Sc1cccs1	-2.4
NC1=NC(c2ccco2)n2c(nc3ccccc32)N1 (stereo not drawn)	1.1
O=S(=O)(NCCc1ccccn1)c1ccc(S(=O)(=O)N2CCOCC2)cc1	-0.01
SMILES	Dicer processing
CC1CCCCN1C(=O)CSc1nc(-c2cccs2)cc(C(F)(F)F)n1 (stereo not drawn)	-0.47
COc1ccccc1C1NC(=O)c2sc(=S)n(-c3ccccc3)c2N1 (stereo not drawn)	-0.12
NS(=O)(=O)c1ccc(CCNCc2cccs2)cc1	3.1*
CCCCN1C(=O)C2(/C(=C(/O)c3ccc(F)cc3)C(=O)C(=O)N2CCCN(C)C)c2ccccc21 (stereo not drawn)	1.2
CCn1c(C(C)O)nc2ccccc21 (stereo not drawn)	-0.44
CN1C(=O)C2(/C(=C(/O)c3ccccc3)C(=O)C(=O)N2CCN2CCOCC2)c2ccccc21 (stereo not drawn)	5.4*
CC(=O)C(Sc1nnnn1-c1ccccc1)C(C)=O	-0.44
CCc1nc(N)nc2c1C(=O)CC(C)(C)C2	-2.8
O=S(=O)(c1cccc(C(F)(F)F)c1)N(Cc1ccc2c(c1)OCO2)c1ccc(F)cc1	-1.5
O=C(Nc1nc(-c2ccccc2)cs1)c1ccc(Cl)cc1	2.2
CC1=C(C(=O)OC2CCCC2)C(c2coc3ccc(C)cc3c2=O)C2=C(CC(C)(C)CC2=O)N1 (stereo not drawn)	2
O=C1c2ccccc2C(=O)c2c(NCCc3ccc(O)cc3)ccc(NCCc3ccc(O)cc3)c21	-1.4
N#CCC(=O)N(Cc1ccccc1)C(=O)Nc1cccc(Cl)c1	-0.32
CC(CCc1ccc(O)cc1)NCCc1ccc(O)c(O)c1 (stereo not drawn)	7*!
CCOC(=O)C1=C(C)NC(C(=O)OCC)CS1 (stereo not drawn)	-0.98
CN1C(=O)C2(/C(=C(/O)c3ccc(F)cc3)C(=O)C(=O)N2CCCN2CCOCC2)c2ccccc21 (stereo not drawn)	0.07
COCCNc1cc(C)nc2ccccc12	5.5
CC(C)N(CCC#N)C(=O)Nc1ccc2c(c1)CCO2	0.86
Nc1nc2c(nc(NCCCN3CCOCC3)n2[C@H]2O[C@@H](CO)[C@H](O)[C@@H]2O)c(=O)[nH]1	3.5*
COc1ccccc1C1C(C(=O)OC(C)C)=C(C)NC2=C1C(=O)CC(c1ccccc1)C2 (stereo not drawn)	1.8
CCN(CC)C(=O)Nc1ccc(OC)cc1	0.09
Cc1c(C(=O)/C=C/N(C)C)sc2ccccc12	-0.86
Cc1cc(C)c(S(=O)(=O)N(C(=O)c2cccnc2)c2ccc3oc(=O)sc3c2)cc1C	11*
Cc1ccc2c(c1)OC(c1ccc([N+](=O)[O-])s1)N2 (stereo not drawn)	-0.66
Cc1ccc(C)c(NS(=O)(=O)c2ccc3c4c(cccc24)C(=O)N3)c1	2.6
SMILES	Dicer processing
CCOC(=O)c1c(NC(=O)CSc2nc3ccccc3s2)sc2c1CCC2	0.23
Nc1cccc(C(=O)CC2(O)C(=O)Nc3ccc(Cl)cc32)c1 (stereo not drawn)	12*
O=C(Nc1ccc(F)cc1)C1Sc2nnc(-c3ccccc3)n2NC1c1ccc(F)cc1 (stereo not drawn)	0.62
CCOc1ccccc1Oc1c(C)oc2cc(O)ccc2c1=O	0.76
CSc1nnc2c(n1)OC(c1ccccc1OCC(=O)O)Nc1ccccc1-2 (stereo not drawn)	4.5*
CSC1=NCCCN1S(=O)(=O)c1ccc(Cl)cc1	-0.25
Cc1cc(=O)[nH]c(SCC(=O)O)n1	1.3
